From the supplement of paper PMC11732987, “Enantioselective OTUD7B fragment discovery through chemoproteomics screening and high-throughput optimisation” (Communications Chemistry, 2025)

How the values were obtained:
Assay in all cases: log2 ratio of Biotin-Ahx-Ub-VS probe labelling (fragment/DMSO); higher = less target engagement (more negative = stronger competition), active = hit call of the paper (q ≤ 0.05, log2 ratio ≤ -1)
Conditions in all cases: compound concentration: 200 uM; treatment time: 3 h
[1] = target: T1, USP19 (UniProt O94966)
T1 sequence (whole entry): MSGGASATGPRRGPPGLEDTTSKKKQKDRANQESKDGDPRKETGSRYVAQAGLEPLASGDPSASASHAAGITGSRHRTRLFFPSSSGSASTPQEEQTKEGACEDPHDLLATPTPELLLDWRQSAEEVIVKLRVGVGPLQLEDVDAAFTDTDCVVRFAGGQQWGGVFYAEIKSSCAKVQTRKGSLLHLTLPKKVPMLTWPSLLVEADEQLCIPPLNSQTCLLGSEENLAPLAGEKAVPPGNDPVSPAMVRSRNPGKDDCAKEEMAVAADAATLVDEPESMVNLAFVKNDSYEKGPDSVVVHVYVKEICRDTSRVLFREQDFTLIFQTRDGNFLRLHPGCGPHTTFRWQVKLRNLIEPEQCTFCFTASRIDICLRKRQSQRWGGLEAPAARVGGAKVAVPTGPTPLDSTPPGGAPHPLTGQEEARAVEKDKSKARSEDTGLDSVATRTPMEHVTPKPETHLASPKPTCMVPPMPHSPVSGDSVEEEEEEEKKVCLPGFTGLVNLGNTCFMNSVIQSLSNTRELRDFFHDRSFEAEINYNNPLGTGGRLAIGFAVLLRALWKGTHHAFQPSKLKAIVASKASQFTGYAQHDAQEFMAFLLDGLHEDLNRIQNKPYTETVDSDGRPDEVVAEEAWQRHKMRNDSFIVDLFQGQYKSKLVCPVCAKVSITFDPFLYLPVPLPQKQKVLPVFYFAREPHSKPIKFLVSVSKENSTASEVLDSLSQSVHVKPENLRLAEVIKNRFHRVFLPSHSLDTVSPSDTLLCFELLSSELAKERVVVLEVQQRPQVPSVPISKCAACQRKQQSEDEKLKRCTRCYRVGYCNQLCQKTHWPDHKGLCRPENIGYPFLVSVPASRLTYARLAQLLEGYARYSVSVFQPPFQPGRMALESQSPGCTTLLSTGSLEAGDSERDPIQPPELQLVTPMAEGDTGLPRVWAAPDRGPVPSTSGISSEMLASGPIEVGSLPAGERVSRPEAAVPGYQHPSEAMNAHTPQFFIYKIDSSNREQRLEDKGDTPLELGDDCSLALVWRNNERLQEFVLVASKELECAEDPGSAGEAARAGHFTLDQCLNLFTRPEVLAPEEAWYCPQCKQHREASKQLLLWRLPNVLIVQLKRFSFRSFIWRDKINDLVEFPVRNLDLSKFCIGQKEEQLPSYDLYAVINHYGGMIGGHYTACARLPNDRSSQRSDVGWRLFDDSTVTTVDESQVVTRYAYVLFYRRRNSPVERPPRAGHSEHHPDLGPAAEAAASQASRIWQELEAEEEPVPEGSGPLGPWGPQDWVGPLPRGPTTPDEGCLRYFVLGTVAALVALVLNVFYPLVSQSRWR
Method in brief: (§1)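 Average log2 ratios of fragment over vehicle were obtained by unpaired t-test from global-median-normalised Spectronaut label-free quantities. Proteins with ≥2 unique peptides were included. HEK293T lysate (495 µg per sample) was treated in triplicate with fragment at 200 µM or vehicle for 3 h, then with Biotin-Ahx-Ub-VS at 0.5 µM final for 1 h, and labelled DUBs were NeutrAvidin-enriched and run by diaPASEF LC-MS/MS.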

[2] = target: USP24 (UniProt Q9UPU5)
Method in brief: as §1

[3] = target: T2, USP25 (UniProt Q9UHP3)
T2 sequence (whole entry): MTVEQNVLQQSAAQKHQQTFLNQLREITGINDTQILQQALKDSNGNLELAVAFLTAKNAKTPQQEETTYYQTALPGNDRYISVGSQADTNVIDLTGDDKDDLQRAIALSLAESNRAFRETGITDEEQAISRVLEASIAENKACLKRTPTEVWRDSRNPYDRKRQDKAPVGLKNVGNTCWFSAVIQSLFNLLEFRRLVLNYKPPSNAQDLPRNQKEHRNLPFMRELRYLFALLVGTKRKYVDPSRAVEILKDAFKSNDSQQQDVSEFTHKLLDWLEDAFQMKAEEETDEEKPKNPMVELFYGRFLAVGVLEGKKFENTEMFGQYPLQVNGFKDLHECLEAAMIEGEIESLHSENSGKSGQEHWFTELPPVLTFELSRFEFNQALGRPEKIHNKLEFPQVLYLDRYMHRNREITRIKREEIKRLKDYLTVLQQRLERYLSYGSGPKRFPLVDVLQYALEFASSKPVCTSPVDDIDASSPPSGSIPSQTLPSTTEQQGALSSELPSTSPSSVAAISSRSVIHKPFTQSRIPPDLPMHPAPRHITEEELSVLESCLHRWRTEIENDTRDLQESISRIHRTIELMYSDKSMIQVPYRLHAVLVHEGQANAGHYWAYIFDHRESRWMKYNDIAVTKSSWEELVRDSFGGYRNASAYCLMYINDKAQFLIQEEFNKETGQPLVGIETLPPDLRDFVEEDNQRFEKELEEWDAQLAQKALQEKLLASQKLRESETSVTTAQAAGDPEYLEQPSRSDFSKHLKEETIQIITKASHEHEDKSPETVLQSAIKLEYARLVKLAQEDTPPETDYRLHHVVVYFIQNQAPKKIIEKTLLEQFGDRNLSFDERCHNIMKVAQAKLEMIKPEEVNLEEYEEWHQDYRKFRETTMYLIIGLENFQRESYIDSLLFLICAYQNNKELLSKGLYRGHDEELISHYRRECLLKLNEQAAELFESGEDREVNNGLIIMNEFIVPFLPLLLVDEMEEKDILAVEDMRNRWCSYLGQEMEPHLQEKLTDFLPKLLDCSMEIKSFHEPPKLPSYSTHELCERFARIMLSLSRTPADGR
Method in brief: as §1

[4] = target: T3, USP28 (UniProt Q96RU2)
T3 sequence (whole entry): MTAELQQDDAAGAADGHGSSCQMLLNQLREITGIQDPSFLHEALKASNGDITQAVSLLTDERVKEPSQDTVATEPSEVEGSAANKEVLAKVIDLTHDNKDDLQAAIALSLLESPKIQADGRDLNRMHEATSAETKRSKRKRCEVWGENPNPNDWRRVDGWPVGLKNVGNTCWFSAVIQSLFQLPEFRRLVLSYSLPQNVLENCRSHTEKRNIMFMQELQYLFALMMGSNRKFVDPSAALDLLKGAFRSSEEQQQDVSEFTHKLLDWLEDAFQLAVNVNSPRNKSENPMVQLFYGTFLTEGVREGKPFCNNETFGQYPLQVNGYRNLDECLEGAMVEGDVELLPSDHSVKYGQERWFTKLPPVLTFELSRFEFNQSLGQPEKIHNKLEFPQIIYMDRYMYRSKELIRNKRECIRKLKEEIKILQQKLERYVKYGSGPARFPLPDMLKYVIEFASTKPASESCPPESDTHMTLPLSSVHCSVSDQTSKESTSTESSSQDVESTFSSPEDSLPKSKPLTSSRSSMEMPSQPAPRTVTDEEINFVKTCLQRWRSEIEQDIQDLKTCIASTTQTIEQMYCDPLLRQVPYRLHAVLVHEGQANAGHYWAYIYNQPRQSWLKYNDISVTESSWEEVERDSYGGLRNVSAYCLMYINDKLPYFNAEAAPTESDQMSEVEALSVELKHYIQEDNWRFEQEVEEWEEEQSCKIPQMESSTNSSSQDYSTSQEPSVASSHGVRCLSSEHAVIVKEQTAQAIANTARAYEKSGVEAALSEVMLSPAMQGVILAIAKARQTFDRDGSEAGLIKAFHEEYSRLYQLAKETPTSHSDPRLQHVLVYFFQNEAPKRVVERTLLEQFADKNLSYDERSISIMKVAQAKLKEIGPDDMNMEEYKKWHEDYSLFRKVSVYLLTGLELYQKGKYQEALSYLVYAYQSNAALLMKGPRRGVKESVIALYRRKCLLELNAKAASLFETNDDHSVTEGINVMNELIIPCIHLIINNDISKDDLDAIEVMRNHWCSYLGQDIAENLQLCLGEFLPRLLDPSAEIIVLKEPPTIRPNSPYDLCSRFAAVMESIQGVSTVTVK
Method in brief: as §1

Measured: log2 ratio of Biotin-Ahx-Ub-VS probe labelling

USP24, sequence (Q9UPU5 whole entry): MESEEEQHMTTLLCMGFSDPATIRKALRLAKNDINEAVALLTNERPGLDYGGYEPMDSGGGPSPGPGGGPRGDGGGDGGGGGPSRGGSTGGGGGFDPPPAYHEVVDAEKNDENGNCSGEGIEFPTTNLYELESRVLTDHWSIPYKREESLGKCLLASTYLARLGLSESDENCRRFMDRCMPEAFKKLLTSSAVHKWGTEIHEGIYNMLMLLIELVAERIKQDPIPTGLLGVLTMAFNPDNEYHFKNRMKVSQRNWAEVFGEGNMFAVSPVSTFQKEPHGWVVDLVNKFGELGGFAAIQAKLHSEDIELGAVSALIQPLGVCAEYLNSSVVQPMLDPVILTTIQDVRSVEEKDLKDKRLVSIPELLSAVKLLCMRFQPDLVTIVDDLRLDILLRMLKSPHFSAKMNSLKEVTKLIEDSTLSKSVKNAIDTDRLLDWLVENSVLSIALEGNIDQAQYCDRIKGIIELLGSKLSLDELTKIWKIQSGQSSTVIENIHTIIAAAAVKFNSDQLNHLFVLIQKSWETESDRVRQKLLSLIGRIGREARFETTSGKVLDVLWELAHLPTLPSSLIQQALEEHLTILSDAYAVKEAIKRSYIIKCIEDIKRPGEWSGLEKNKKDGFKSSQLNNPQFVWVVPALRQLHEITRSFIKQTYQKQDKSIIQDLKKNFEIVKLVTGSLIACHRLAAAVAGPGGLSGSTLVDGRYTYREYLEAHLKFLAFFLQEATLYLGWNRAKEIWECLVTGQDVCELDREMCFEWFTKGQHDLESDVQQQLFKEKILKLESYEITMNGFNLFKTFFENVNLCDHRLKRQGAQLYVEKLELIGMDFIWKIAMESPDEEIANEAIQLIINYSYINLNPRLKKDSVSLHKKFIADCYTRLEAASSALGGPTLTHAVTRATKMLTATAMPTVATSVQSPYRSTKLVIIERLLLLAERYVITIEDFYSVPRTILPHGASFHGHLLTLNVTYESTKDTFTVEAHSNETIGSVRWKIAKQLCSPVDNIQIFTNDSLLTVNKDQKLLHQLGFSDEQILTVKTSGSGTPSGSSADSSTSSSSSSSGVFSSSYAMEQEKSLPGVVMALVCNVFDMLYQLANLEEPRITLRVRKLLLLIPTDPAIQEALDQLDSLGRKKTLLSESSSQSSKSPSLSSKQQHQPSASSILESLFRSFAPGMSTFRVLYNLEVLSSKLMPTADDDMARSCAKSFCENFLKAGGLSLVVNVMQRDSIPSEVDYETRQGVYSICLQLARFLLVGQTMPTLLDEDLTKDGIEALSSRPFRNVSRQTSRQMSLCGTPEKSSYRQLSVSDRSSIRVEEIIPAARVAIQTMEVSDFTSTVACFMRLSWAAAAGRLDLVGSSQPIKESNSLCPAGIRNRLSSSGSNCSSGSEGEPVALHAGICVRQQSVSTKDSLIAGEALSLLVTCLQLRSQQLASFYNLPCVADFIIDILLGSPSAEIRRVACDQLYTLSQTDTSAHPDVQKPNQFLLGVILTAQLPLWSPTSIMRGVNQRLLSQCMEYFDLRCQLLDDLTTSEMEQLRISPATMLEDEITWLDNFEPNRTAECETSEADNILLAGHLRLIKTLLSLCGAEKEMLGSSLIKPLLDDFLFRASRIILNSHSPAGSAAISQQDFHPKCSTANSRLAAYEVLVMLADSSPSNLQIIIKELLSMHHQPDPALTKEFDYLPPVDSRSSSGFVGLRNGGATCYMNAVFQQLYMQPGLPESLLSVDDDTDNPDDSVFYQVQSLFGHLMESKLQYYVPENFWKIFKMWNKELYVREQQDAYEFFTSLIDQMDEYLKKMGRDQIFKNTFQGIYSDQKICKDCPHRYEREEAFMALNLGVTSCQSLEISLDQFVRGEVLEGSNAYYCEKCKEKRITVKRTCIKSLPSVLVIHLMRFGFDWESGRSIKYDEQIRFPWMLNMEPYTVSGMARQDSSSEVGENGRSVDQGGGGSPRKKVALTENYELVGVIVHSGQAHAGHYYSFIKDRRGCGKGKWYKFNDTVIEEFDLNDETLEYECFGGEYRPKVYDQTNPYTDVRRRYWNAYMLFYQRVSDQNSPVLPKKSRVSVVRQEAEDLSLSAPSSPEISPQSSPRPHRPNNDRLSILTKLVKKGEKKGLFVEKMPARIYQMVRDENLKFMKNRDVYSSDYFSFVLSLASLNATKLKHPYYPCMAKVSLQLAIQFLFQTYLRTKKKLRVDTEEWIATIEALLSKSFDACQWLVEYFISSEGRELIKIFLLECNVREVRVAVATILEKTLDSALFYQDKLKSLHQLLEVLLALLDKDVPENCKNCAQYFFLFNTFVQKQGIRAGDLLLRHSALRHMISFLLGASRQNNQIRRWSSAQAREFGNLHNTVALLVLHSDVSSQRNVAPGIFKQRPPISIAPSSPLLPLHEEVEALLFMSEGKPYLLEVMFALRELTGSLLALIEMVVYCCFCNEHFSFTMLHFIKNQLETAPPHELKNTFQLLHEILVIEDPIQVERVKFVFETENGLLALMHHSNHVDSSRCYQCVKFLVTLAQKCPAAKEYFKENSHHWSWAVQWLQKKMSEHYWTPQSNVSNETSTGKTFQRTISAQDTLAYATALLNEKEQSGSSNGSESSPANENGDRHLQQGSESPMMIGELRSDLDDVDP

Cc1ccccc1OCC(=O)N1CCN(C(=O)CCl)CC1
inactive: [1] -0.401 | [2] -0.309 | [3] -0.0662 | [4] -0.249
